# According to PubChem BioAssay AID485364 (National Center for Advancing Translational Sciences (NCATS), 2010):
# In all, about 360,000 compounds went through this assay and about 11,000 (3.1%) were called active. A call without a number means that no potency is given here. About 4% were inconclusive and are not listed. Calls come from the whole dose curve; as a rule, active = well fitted inhibition curve with a large enough effect; inconclusive = small, poorly fitted or top-dose-only effect; inactive = no such curve, though single readings can be large or run the other way. The full list was thinned out, with actives kept by preference.
# Molecular target: Schistosoma mansoni thioredoxin glutathione reductase (TGR) (UniProt Q962Y6)
# Assay: qHTS Assay for the Inhibitors of Schistosoma Mansoni Peroxiredoxins; note: nearly all actives have a fitted effect of over 60% in size
# Conditions: purified TGR, DTNB reduction, TNB absorbance 405 nm; series mostly up to 114 µM
# How it was run: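 Kinetic colorimetric format: TGR-catalysed, NADPH-driven DTNB reduction monitored via TNB absorbance. Enzyme dispensed at 20 nM; compound exposure 15 min at room temperature before reaction start.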
# Potency is the fitted concentration of half-maximal effect.
row,SMILES,Potency
1,CC(C(=O)NC1CCCC1)N1CCN(S(=O)(=O)c2ccccc2Cl)CC1 (stereo not drawn),35.5 µM (active)
2,Cc1cccc(NC(=O)Cn2cc(S(=O)(=O)Cc3ccccc3Cl)c3ccccc32)c1,inactive
3,CC(=O)Nc1ccc(NC(=O)C2CCCN(S(=O)(=O)c3ccc4c(c3)CCCC(=O)N4)C2)cc1 (stereo not drawn),inactive
4,Cc1c(-c2nsc(NC(=O)c3cccc(Cl)c3)n2)nnn1-c1ccccc1C(F)(F)F,inactive
5,Cc1cc(C(=O)CCl)c(C)n1CC1COc2ccccc2O1 (stereo not drawn),10 µM (active)
6,CC(C)CNC(=O)CC(c1ccccc1)c1c(O)ccc2ccccc12 (stereo not drawn),inactive
7,O=C(OCCN1C(=O)c2ccccc2C1=O)Oc1ccccc1,inactive
8,COc1ccc(CCNC(=O)c2cnc3sc(N4CCCCCC4)nn3c2=O)cc1OC,inactive
9,Cc1ccc(NC(=O)CCC(=O)c2ccc(Br)cc2)cc1,inactive
10,Cc1nnc(N2CCC(C(=O)Nc3ccc(F)cc3)CC2)c2nn(-c3ccc(Cl)cc3)c(C)c12,inactive
11,CCN(CC)P(=O)(/C(Cl)=C\Nc1c(C)n(C)n(-c2ccccc2)c1=O)N(CC)CC,89.1 µM (active)
12,COc1ccccc1CNc1nc2ccc(Cl)cc2n2cnnc12,inactive
13,CC(C)(CCl)C(=O)Nc1ccc(Sc2ccc(F)cc2)cc1,inactive
14,CN(Cc1ccccc1)C(=O)c1cn(C)c2ccc(S(=O)(=O)N3CCCCC3)cc2c1=O,inactive
15,Cc1nnc(NC(=O)C(c2ccccc2)c2ccccc2)s1,inactive
16,CC(C)(O)C(=O)NN(C(=O)c1ccccc1)c1cccc(Br)c1,inactive
17,O=C(O)CN1c2cccc3cccc(c23)S1(=O)=O,35.5 µM (active)
18,COc1ccccc1N1CCN(c2ccc(=O)n(CC(=O)NCc3ccc(OC(C)C)cc3)n2)CC1,inactive
19,CNCC(O)c1ccc(O)c(O)c1 (stereo not drawn),44.7 µM (active)
20,COc1ccc(OC)c(NC(=O)CSc2nc3ccccc3nc2N2CCCCC2)c1,inactive
21,CCOc1cc(C2C(C(=O)OC)=C(C)NC3=C2C(=O)c2ccccc23)ccc1O (stereo not drawn),inactive
22,COc1ccc(NC(=O)C2CCCN(S(=O)(=O)c3c(C)[nH]c(=O)[nH]c3=O)C2)c(OC)c1 (stereo not drawn),inactive
23,COC(=O)c1cc(NC(=O)c2cnc(SC)nc2-c2ccccc2)cc(C(=O)OC)c1,inactive
24,CN(C)c1cccc(C(=O)Nc2nc3ccc(S(=O)(=O)NC(C)(C)C)cc3s2)c1,inactive
25,CN1C(=O)/C(=C/c2ccco2)SC1=Nc1cccc(C(=O)O)c1,14.1 µM (active)
26,O=C(Nc1cccc([N+](=O)[O-])c1)c1ccc2c(c1)OCO2,inactive
27,CC(=O)Nc1ccc(S(=O)(=O)NC2(C(F)(F)F)C(=O)Nc3c2c(=O)[nH]c(=O)n3Cc2ccccc2)cc1 (stereo not drawn),inactive
28,CCOC(=O)c1c(NC(=O)c2cc(-c3ccc(Cl)cc3)on2)sc2c1CCCC2,inactive
